According to paper PMC11006913:
Residue numbers refer to the chain shown, from its start.

Experiments:
Experiment in all cases: PBM; 200 nM protein, PBS
Settings in all cases: dsDNA, one strand shown
[1] = target: T1, SIX6 (Homo sapiens, UniProt O95475 114-200, L167I)
T1 sequence: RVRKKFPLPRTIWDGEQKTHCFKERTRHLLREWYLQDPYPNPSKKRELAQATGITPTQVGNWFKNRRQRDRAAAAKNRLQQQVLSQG

[2] = target: T2, SIX6 (Homo sapiens, UniProt O95475 114-200, H141N)
T2 sequence: T1 sequence with H28N, I54L

[3] = target: T3, SIX6 (Homo sapiens, UniProt O95475 114-200, T165G)
T3 sequence: T1 sequence with T52G, I54L

[4] = target: T4, SIX6 (Homo sapiens, UniProt O95475 114-200, T139Q)
T4 sequence: T1 sequence with T26Q, I54L

[5] = target: T5, SIX6 (Homo sapiens, UniProt O95475 114-200, T165A)
T5 sequence: T1 sequence with T52A, I54L

[6] = target: T6, SIX6 (Homo sapiens, UniProt O95475 114-200, T165I)
T6 sequence: T1 sequence with T52I, I54L

[7] = target: T7, SIX6 (Homo sapiens, UniProt O95475 114-200, L143V)
T7 sequence: T1 sequence with L30V, I54L

[8] = target: T8, SIX6 (Homo sapiens, UniProt O95475 114-200, T165P)
T8 sequence: T1 sequence with T52P, I54L

[9] = target: T9, SIX6 (Homo sapiens, UniProt O95475 114-200, L167M)
T9 sequence: T1 sequence with I54M

[10] = target: T10, SIX6 (Homo sapiens, UniProt O95475 114-200, L143I)
T10 sequence: T1 sequence with L30I, I54L

[11] = target: T11, SIX6 (Homo sapiens, UniProt O95475 114-200)
T11 sequence: T1 sequence with I54L

[12] = target: T12, SIX6 (Homo sapiens, UniProt O95475 114-200, L143M)
T12 sequence: T1 sequence with L30M, I54L

[13] = target: T13, SIX6 (Homo sapiens, UniProt O95475 114-200, L167V)
T13 sequence: T1 sequence with I54V

Sequence | binding signal [1] | binding signal [2] | binding signal [3] | binding signal [4] | binding signal [5] | binding signal [6] | binding signal [7] | binding signal [8] | binding signal [9] | binding signal [10] | binding signal [11] | binding signal [12] | binding signal [13]
CCGTATCA | 11.1 upbm affinity estimate (log intensity, higher = more binding, comparable within an allelic series) | 11.1 upbm affinity estimate (log intensity, higher = more binding, comparable within an allelic series) | 11.1 upbm affinity estimate (log intensity, higher = more binding, comparable within an allelic series) | 11.1 upbm affinity estimate (log intensity, higher = more binding, comparable within an allelic series) | 11.1 upbm affinity estimate (log intensity, higher = more binding, comparable within an allelic series) | 10.9 upbm affinity estimate (log intensity, higher = more binding, comparable within an allelic series) |  |  |  |  |  |  | 
GATCAGCC | 10.2 upbm affinity estimate (log intensity, higher = more binding, comparable within an allelic series) |  |  |  |  |  | 9.81 upbm affinity estimate (log intensity, higher = more binding, comparable within an allelic series) | 9.41 upbm affinity estimate (log intensity, higher = more binding, comparable within an allelic series) | 10 upbm affinity estimate (log intensity, higher = more binding, comparable within an allelic series) | 9.82 upbm affinity estimate (log intensity, higher = more binding, comparable within an allelic series) | 10.3 upbm affinity estimate (log intensity, higher = more binding, comparable within an allelic series) |  | 
ATACAGAT | 10.7 upbm affinity estimate (log intensity, higher = more binding, comparable within an allelic series) | 10.6 upbm affinity estimate (log intensity, higher = more binding, comparable within an allelic series) | 10.7 upbm affinity estimate (log intensity, higher = more binding, comparable within an allelic series) | 10.8 upbm affinity estimate (log intensity, higher = more binding, comparable within an allelic series) | 10.5 upbm affinity estimate (log intensity, higher = more binding, comparable within an allelic series) | 10.5 upbm affinity estimate (log intensity, higher = more binding, comparable within an allelic series) |  | 10 upbm affinity estimate (log intensity, higher = more binding, comparable within an allelic series) | 10.5 upbm affinity estimate (log intensity, higher = more binding, comparable within an allelic series) | 10.3 upbm affinity estimate (log intensity, higher = more binding, comparable within an allelic series) | 10.6 upbm affinity estimate (log intensity, higher = more binding, comparable within an allelic series) | 10.7 upbm affinity estimate (log intensity, higher = more binding, comparable within an allelic series) | 10.5 upbm affinity estimate (log intensity, higher = more binding, comparable within an allelic series)
GACGGATA | 10.2 upbm affinity estimate (log intensity, higher = more binding, comparable within an allelic series) | 10.1 upbm affinity estimate (log intensity, higher = more binding, comparable within an allelic series) |  |  |  |  | 9.77 upbm affinity estimate (log intensity, higher = more binding, comparable within an allelic series) | 9.43 upbm affinity estimate (log intensity, higher = more binding, comparable within an allelic series) |  | 9.79 upbm affinity estimate (log intensity, higher = more binding, comparable within an allelic series) | 10.2 upbm affinity estimate (log intensity, higher = more binding, comparable within an allelic series) |  | 
GTATCTTA | 10.7 upbm affinity estimate (log intensity, higher = more binding, comparable within an allelic series) | 10.7 upbm affinity estimate (log intensity, higher = more binding, comparable within an allelic series) | 10.8 upbm affinity estimate (log intensity, higher = more binding, comparable within an allelic series) | 11 upbm affinity estimate (log intensity, higher = more binding, comparable within an allelic series) | 10.6 upbm affinity estimate (log intensity, higher = more binding, comparable within an allelic series) | 10.5 upbm affinity estimate (log intensity, higher = more binding, comparable within an allelic series) |  | 9.9 upbm affinity estimate (log intensity, higher = more binding, comparable within an allelic series) | 10.3 upbm affinity estimate (log intensity, higher = more binding, comparable within an allelic series) | 10.2 upbm affinity estimate (log intensity, higher = more binding, comparable within an allelic series) | 10.5 upbm affinity estimate (log intensity, higher = more binding, comparable within an allelic series) | 10.5 upbm affinity estimate (log intensity, higher = more binding, comparable within an allelic series) | 10.6 upbm affinity estimate (log intensity, higher = more binding, comparable within an allelic series)
CTGACACC | 10.3 upbm affinity estimate (log intensity, higher = more binding, comparable within an allelic series) |  |  |  | 11.1 upbm affinity estimate (log intensity, higher = more binding, comparable within an allelic series) |  |  |  | 9.83 upbm affinity estimate (log intensity, higher = more binding, comparable within an allelic series) |  |  |  | 
ATATCAAG | 11.1 upbm affinity estimate (log intensity, higher = more binding, comparable within an allelic series) |  | 11.1 upbm affinity estimate (log intensity, higher = more binding, comparable within an allelic series) |  |  | 10.9 upbm affinity estimate (log intensity, higher = more binding, comparable within an allelic series) |  |  |  |  |  | 11 upbm affinity estimate (log intensity, higher = more binding, comparable within an allelic series) | 10.9 upbm affinity estimate (log intensity, higher = more binding, comparable within an allelic series)
GGTGTCAA | 10.4 upbm affinity estimate (log intensity, higher = more binding, comparable within an allelic series) |  | 11.1 upbm affinity estimate (log intensity, higher = more binding, comparable within an allelic series) |  | 11.1 upbm affinity estimate (log intensity, higher = more binding, comparable within an allelic series) |  |  | 9.33 upbm affinity estimate (log intensity, higher = more binding, comparable within an allelic series) | 9.85 upbm affinity estimate (log intensity, higher = more binding, comparable within an allelic series) |  |  |  | 
AGTTGTAT | 10.2 upbm affinity estimate (log intensity, higher = more binding, comparable within an allelic series) | 10.2 upbm affinity estimate (log intensity, higher = more binding, comparable within an allelic series) |  |  |  | 10.2 upbm affinity estimate (log intensity, higher = more binding, comparable within an allelic series) |  |  | 10.1 upbm affinity estimate (log intensity, higher = more binding, comparable within an allelic series) |  | 10.3 upbm affinity estimate (log intensity, higher = more binding, comparable within an allelic series) |  | 
ACAATACT | 10.3 upbm affinity estimate (log intensity, higher = more binding, comparable within an allelic series) | 10.2 upbm affinity estimate (log intensity, higher = more binding, comparable within an allelic series) | 10.3 upbm affinity estimate (log intensity, higher = more binding, comparable within an allelic series) | 10.5 upbm affinity estimate (log intensity, higher = more binding, comparable within an allelic series) | 10.3 upbm affinity estimate (log intensity, higher = more binding, comparable within an allelic series) | 10.2 upbm affinity estimate (log intensity, higher = more binding, comparable within an allelic series) |  |  | 10.2 upbm affinity estimate (log intensity, higher = more binding, comparable within an allelic series) | 10.1 upbm affinity estimate (log intensity, higher = more binding, comparable within an allelic series) | 10.2 upbm affinity estimate (log intensity, higher = more binding, comparable within an allelic series) | 10.4 upbm affinity estimate (log intensity, higher = more binding, comparable within an allelic series) | 10.2 upbm affinity estimate (log intensity, higher = more binding, comparable within an allelic series)
